Inconclusive results are not listed. Calls of active or inactive are those of the source.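 The calls were made as follows, unless noted: active = normalized viability below 100% at a tested concentration; inactive = the rest.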
Tests used:
[1] = viability loss in pontine glioma line – cell-based, SU-DIPG-XVII, MIPE5.0, CellTiter-Glo, qHTS, dose response (AID 1347060; cut-off not given, nearly all actives have AC50 up to about 26 µM;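 as to AC50: cells exposed to compound for 48 hours before viability readout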); settings: CellTiter-Glo ATP luminescence
[2] = viability loss in pontine glioma line – cell-based, SU-DIPG-XXV, MIPE5.0, CellTiter-Glo, qHTS, dose response (AID 1347065; cut-off not given, nearly all actives have AC50 up to about 26 µM;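 also: cells exposed to compound for 48 hours before ATP readout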); settings: CellTiter-Glo ATP luminescence
[3] = JHH-DIPG-1 glioma cell viability, MIPE5.0 library, CellTiter-Glo luminescence, qHTS (AID 1347067; cut-off not given, nearly all actives have AC50 up to about 26 µM;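 also: cells exposed to compound for 48 hours before readout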); settings: JHH-DIPG-1 glioma viability, CellTiter-Glo ATP luminescence
[4] = growth inhibition of DIPG cells – cell-based, MIPE5.0 library, qHTS (AID 1347068; cut-off not given, nearly all actives have IC50 up to about 30 µM;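 as to IC50: cells exposed to compound for 48 hours before viability readout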); settings: SU-DIPG-XXV viability
[5] = growth inhibition of DIPG cells – cell-based, MIPE4.0 library, CellTiter-Glo luminescence, qHTS (AID 1347066; cut-off not given, nearly all actives have AC50 up to about 30 µM;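 also: cells exposed to compound for 48 hours before readout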); settings: SU-DIPG-VI viability, CellTiter-Glo ATP luminescence
[6] = viability loss with induced miR-34 in A549 – imaging, A549 dox-inducible miR-34, nuclei and caspase counts, primary screen (AID 1347080;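 active = compounds whose cell count with miR-34 switched on is under 0.7 times the count with it off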); settings: A549 miR-34 inducible, Hoechst nuclei count, 48 h
[7] = MELAS cybrid and Rieske KO viability enhancers – cell-based, MELAS cybrids, Rieske KO mouse fibroblasts, CellTiter-Glo, primary screen (AID 1508586;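 active = mean z-score across replicates of 1.96 or higher in either the MELAS or the Rieske mutant cell line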;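 also: z relative to plate mean and SD of compound and empty wells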); settings: low glucose
[8] = drug combination growth inhibition, ovarian cancer – cell-based, oncology-focused library, rucaparib conditional, profiling panel (AID 1508598); settings: patient-derived ovarian cancer cells, CellTiter-Glo viability, 144 h, stronger effect = lower value
[9] = P. berghei load reduction in hepatocytes – cell-based, HepG2, luciferase luminescence, HepG2 viability, primary screen (AID 624349; in the data active = parasite load remaining mostly below about 12%, no sharp cut-off; inactive = mostly above about 10%;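 also: 100% = mean of DMSO negative control wells on the same plate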); settings: P. berghei liver stage in HepG2, luciferase luminescence, concentration not given here; parasite load remaining: stronger effect = lower value; viability: measured here: HepG2 viability without parasites
[10] = stronger effect = lower value, cell number ratio, induced over uninduced
[11] = measured here: relative caspase fold change +Dox/-Dox
[12] = measured here: total cells with miR-34 induction, stronger effect = lower value
[13] = measured here: total cells without miR-34 induction
[14] = MELAS cybrid survival, CellTiter-Glo 48 h, stronger effect = higher value
[15] = Rieske KO mouse fibroblast survival, CellTiter-Glo 72 h
[16] = at 0.000305 µM, OCI-C5x cells, with rucaparib 10 µM, 100% = cells with rucaparib alone
[17] = at 0.000305 µM, OCI-C5x cells, without rucaparib
[18] = at 0.000305 µM, OCI-P5x cells, with rucaparib 20 µM, 100% = cells with rucaparib alone
[19] = at 0.000305 µM, OCI-P5x cells, without rucaparib
[20] = at 0.00122 µM, OCI-C5x cells, with rucaparib 10 µM, 100% = cells with rucaparib alone
[21] = at 0.00122 µM, OCI-C5x cells, without rucaparib
[22] = at 0.00122 µM, OCI-P5x cells, with rucaparib 20 µM, 100% = cells with rucaparib alone
[23] = at 0.00122 µM, OCI-P5x cells, without rucaparib
[24] = at 0.00488 µM, OCI-C5x cells, with rucaparib 10 µM, 100% = cells with rucaparib alone
[25] = at 0.00488 µM, OCI-C5x cells, without rucaparib
[26] = at 0.00488 µM, OCI-P5x cells, with rucaparib 20 µM, 100% = cells with rucaparib alone
[27] = at 0.00488 µM, OCI-P5x cells, without rucaparib
[28] = at 0.0195 µM, OCI-C5x cells, with rucaparib 10 µM, 100% = cells with rucaparib alone
[29] = at 0.0195 µM, OCI-C5x cells, without rucaparib
[30] = at 0.0195 µM, OCI-P5x cells, with rucaparib 20 µM, 100% = cells with rucaparib alone
[31] = at 0.0195 µM, OCI-P5x cells, without rucaparib
[32] = at 0.0781 µM, OCI-C5x cells, with rucaparib 10 µM, 100% = cells with rucaparib alone
[33] = at 0.0781 µM, OCI-C5x cells, without rucaparib
[34] = at 0.0781 µM, OCI-P5x cells, with rucaparib 20 µM, 100% = cells with rucaparib alone
[35] = at 0.0781 µM, OCI-P5x cells, without rucaparib
[36] = at 0.313 µM, OCI-C5x cells, with rucaparib 10 µM, 100% = cells with rucaparib alone
[37] = at 0.313 µM, OCI-C5x cells, without rucaparib
[38] = at 0.313 µM, OCI-P5x cells, with rucaparib 20 µM, 100% = cells with rucaparib alone
[39] = at 0.313 µM, OCI-P5x cells, without rucaparib
[40] = at 1.25 µM, OCI-C5x cells, with rucaparib 10 µM, 100% = cells with rucaparib alone
[41] = at 1.25 µM, OCI-C5x cells, without rucaparib
[42] = at 1.25 µM, OCI-P5x cells, with rucaparib 20 µM, 100% = cells with rucaparib alone
[43] = at 1.25 µM, OCI-P5x cells, without rucaparib
[44] = at 5 µM, OCI-C5x cells, with rucaparib 10 µM, 100% = cells with rucaparib alone
[45] = at 5 µM, OCI-C5x cells, without rucaparib
[46] = at 5 µM, OCI-P5x cells, with rucaparib 20 µM, 100% = cells with rucaparib alone
[47] = at 5 µM, OCI-P5x cells, without rucaparib

CNc1nc(C)nc(N[C@H]2CCC[C@@H](C(=O)NCc3ccc(C#N)cc3C(F)(F)F)C2)n1
inactive: outcome [1] | outcome [2] | outcome [3] | outcome [4]

CCCNC(=O)c1cn2ncnc(Nc3cc(C(=O)NC4CC4)ccc3C)c2c1C
inactive: outcome [1] | outcome [2] | outcome [3] | outcome [4]

CCO[C@@H]1OC(=O)C[C@@H]1NC(=O)[C@@H]1CCCN2C(=O)CC[C@H](NC(=O)c3nccc4ccccc34)C(=O)N12
inactive: outcome [1] | outcome [2] | outcome [3] | outcome [4]

COc1cc(-c2cn(C)c(=O)c3cnccc23)c(OC)cc1CN(C)C
inactive: outcome [1] | outcome [2] | outcome [3] | outcome [4]

C[C@H]1CNC(=O)c2cnn3ccc(nc23)N[C@H](C)c2cc(F)ccc2O1
active: AC50 [1] 1.05 µM | AC50 [2] 0.934 µM | AC50 [3] 1.48 µM | IC50 [4] 2.95 µM

CC(C)C[C@@H]1NC(=O)[C@@H](C(C)C)NC(=O)[C@@H]2CCCN2C(=O)[C@@H](CC(=O)O)NC(=O)[C@@H](Cc2c[nH]c3ccccc23)NC1=O
inactive: outcome [1] | outcome [2] | outcome [3] | outcome [4]

CN1CCN(C2CCC(n3cc(-c4ccc(Oc5ccccc5)cc4)c4c(N)ncnc43)CC2)CC1 (centres undefined)
active: AC50 [1] 1.48 µM | AC50 [2] 1.86 µM | AC50 [3] 7.42 µM | IC50 [4] 8.33 µM

NC(=O)[C@@H](CCC(F)(F)F)N(Cc1ccc(-c2ncon2)cc1F)S(=O)(=O)c1ccc(Cl)cc1
inactive: outcome [1] | outcome [5] | outcome [3]

Cn1ncc(NC(=O)c2nc(-c3c(F)cccc3F)sc2N)c1N1CC[C@@H](N)[C@H](F)CC1
inactive: outcome [1] | outcome [3]

CC(=O)C1CCC2C3CCC4=CC(=O)CCC4(C)C3CCC12C (centres undefined)
inactive: outcome [1] | outcome [3] | outcome [4]

Cn1cc(-c2ccc(F)c(C(F)(F)F)c2)nc1C1CCN(c2ncnc3[nH]ncc23)CC1
inactive: outcome [1] | outcome [2] | outcome [4]

Nc1ncnc2c1C(=O)N(c1ccc(C3CCC(CC(=O)O)CC3)cc1)CCO2 (centres undefined)
-0.473: z-score [7, 15]
8200: cell count [6, 12]
inactive: outcome [1] | outcome [2] | outcome [3] | outcome [4] | fold change [6, 10] 0.873 | z-score [7, 14] -0.311
0.72: fold change [6, 11]
9390: cell count [6, 13]

CC(C)Oc1ccc(C(=O)N[C@H](CNC(=O)CN(C)C)Cc2ccc(-c3cn4cccc([C@H](C)O)c4n3)cc2)cc1Cl
active: AC50 [1] 0.0525 µM | AC50 [2] 0.0295 µM | viability [8, 28] 69.6% | viability [8, 29] 73.7% | viability [8, 30] 76.4% | viability [8, 31] 38.4% | viability [8, 32] 57.4% | viability [8, 33] 72.4% | viability [8, 34] 66.4% | viability [8, 35] 30.8% | viability [8, 36] 57.8% | viability [8, 37] 65% | viability [8, 38] 62.3% | viability [8, 39] 28.3% | viability [8, 40] 61.8% | viability [8, 41] 72.8% | viability [8, 42] 62.6% | viability [8, 43] 26.8% | viability [8, 44] 79.5% | viability [8, 45] 89.6% | viability [8, 46] 63.4% | viability [8, 47] 25.3%
inactive: outcome [3] | viability [8, 16] 116% | viability [8, 17] 118% | viability [8, 18] 118% | viability [8, 19] 103% | viability [8, 20] 112% | viability [8, 21] 123% | viability [8, 22] 107% | viability [8, 23] 107% | viability [8, 24] 117% | viability [8, 25] 115% | viability [8, 26] 107% | viability [8, 27] 101%

COc1cc2ncnc(Nc3ccc(O)c(Br)c3)c2cc1OC
inactive: parasite load remaining [9] 33.2% | z-score [7, 14] -0.521
98.7%: viability [9]
0.931: fold change [6, 11]
-0.0359: z-score [7, 15]
5290: cell count [6, 13]
3410: cell count [6, 12]
active: AC50 [1] 16.6 µM | AC50 [2] 14.8 µM | AC50 [3] 13.2 µM | fold change [6, 10] 0.645

CN[C@H]1CN(c2ccc3c(=O)c(C(=O)O)cn(-c4nccs4)c3n2)C[C@@H]1OC
active: AC50 [1] 0.762 µM | AC50 [2] 4.28 µM | viability [8, 18] 98.3% | viability [8, 22] 92.3% | viability [8, 23] 97.9% | viability [8, 27] 98.6% | viability [8, 30] 93.2% | viability [8, 31] 95.3% | viability [8, 33] 92.5% | viability [8, 34] 91.4% | viability [8, 35] 91.4% | viability [8, 38] 79.7% | viability [8, 39] 62.5% | viability [8, 42] 63.6% | viability [8, 43] 41.5% | viability [8, 44] 9.22% | viability [8, 45] 12.6% | viability [8, 46] 9.42% | viability [8, 47] 6.69%
inactive: viability [8, 16] 118% | viability [8, 17] 108% | viability [8, 19] 105% | viability [8, 20] 121% | viability [8, 21] 111% | viability [8, 24] 107% | viability [8, 25] 103% | viability [8, 26] 100% | viability [8, 28] 110% | viability [8, 29] 110% | viability [8, 32] 110% | viability [8, 36] 143% | viability [8, 37] 119% | viability [8, 40] 154% | viability [8, 41] 118%

N#Cc1cccc(-c2c[nH]c3ncnc(N4CCOCC4)c23)c1
inactive: outcome [1] | outcome [2] | outcome [4]

COc1ccc(CNc2nc(N(CCO)CCO)nc3c2ncn3C(C)C)cc1
84%: viability [9]
inactive: parasite load remaining [9] 40.6%
active: AC50 [1] 7.42 µM | AC50 [2] 10.5 µM | AC50 [3] 5.25 µM | IC50 [4] 11.8 µM

[2H]C([2H])(Nc1nc(-c2ccccc2C([2H])(C([2H])([2H])[2H])C([2H])([2H])[2H])ncc1C)c1ccc(-n2ccnn2)cc1
inactive: outcome [1] | outcome [2] | outcome [4]

CCNCCS(=O)(=O)NC[C@@]1(c2ccccc2)SC(NC(=O)C(C)(C)C)=NN1C(=O)C(C)(C)C
active: AC50 [1] 0.00742 µM | AC50 [2] 0.00468 µM | IC50 [4] 0.00296 µM

From PubChem BioAssay
